# Among all 340,000 compounds or so, about 1,000 (0.29%) were called active. Cut-off read from the data, not from the text of the source: inconclusive = inhibition above about 29% without an active follow-up result; inactive = below that. These entries were drawn from the full list. Measured potencies and affinities stand elsewhere.
# Target: Genome polyprotein (Dengue virus type 2 (strain 16681-PDK53)) (UniProt P29991)
# Test: Dengue-2 NS5 methyltransferase inhibitors, primary screen, biochemical, confirmation dose response (AID 588689)
# Conditions: Dengue-2 NS5 methyltransferase capping enzyme assay, at 25 µM, stronger effect = higher value
# [1] = measured here: pilot screen replicate inhibition
Structure (SMILES),inhibition,inhibition [1] [%]
Cc1cc(C(=O)NNC(=O)c2c(-c3c(Cl)cccc3Cl)noc2C)no1,0% (inactive),
CCc1ccc(OCC(O)CN2CCN(c3ccc(OC)cc3)CC2)cc1 (stereo unspecified),-3.27% (inactive),
CC(C)(C)C(=O)Nc1ccc(C(=O)Nc2cccc(Oc3ccc(C(=O)O)c(C(=O)O)c3)c2)cc1,9.79% (inactive),-1.52
O=C(c1ccccc1)c1ccc(Oc2ccc(C(=O)O)c(C(=O)O)c2)cc1,2.64% (inactive),-1.5
COc1cc(-c2nc3ccccn3c2/N=C/c2ccc(F)cc2)ccc1O,-1.47% (inactive),
O=C(c1ccc2c3c(cccc13)CC2)C1CCCN(Cc2ccncc2)C1 (stereo unspecified),-3.47% (inactive),
O=C(c1ccc2c3c(cccc13)CC2)C1CCCN(Cc2cccnc2)C1 (stereo unspecified),-8.53% (inactive),
O=C(NCCO)C(=O)NCC(c1cccs1)S(=O)(=O)c1ccc(F)cc1 (stereo unspecified),0% (inactive),
CC(C)C[C@@H](CNC(=O)OC(C)(C)C)NC(=O)c1nc[nH]c1C(=O)N[C@@H](CC(C)C)C(=O)CNC[C@H](CC(C)C)NC(=O)c1nc[nH]c1C(=O)N[C@@H](Cc1c[nH]c2ccccc12)C(=O)OC(C)(C)C,-7.03% (inactive),
CC1(C)CC(=O)C=C(C(=O)N2CCCC(C(=O)c3cc(F)ccc3F)C2)O1 (stereo unspecified),-6.28% (inactive),
CCN(C1CCCCC1)S(=O)(=O)CCNC(=O)c1ccc2c(c1)OCO2,-2.2% (inactive),
c1ccc2c(-n3cccn3)cccc2c1,-11.8% (inactive),
Cc1ccn(-c2cc(O)c(-n3ccc(C)n3)cc2O)n1,-6.11% (inactive),
CCOc1ccccc1C(=O)OCC(=O)Nc1ccc(OC(F)F)cc1,0.68% (inactive),-8.52
COc1ccc(OC)c(/C=C2\SC(=S)N(NS(=O)(=O)c3ccccc3)C2=O)c1,43.4% (inactive),
COc1ccccc1/C=C1\SC(=S)N(Nc2nc(C)cc(C)n2)C1=O,7.21% (inactive),
COc1ccc(/C=C2\SC(=S)N(NS(=O)(=O)c3ccc(C)cc3)C2=O)c(OC)c1,16.5% (inactive),
COc1ccccc1/C=C1\SC(=S)N(N2C(=O)CCCC2=O)C1=O,0% (inactive),
Cc1cc2cc(C#N)c(SCC(=O)Nc3nonc3C)nc2cc1C,3.66% (inactive),
O=C(CSc1nnc2ccccn12)NC(=O)c1cccc([N+](=O)[O-])c1,-2.72% (inactive),
Cc1nc(NN)nc(NCc2ccccc2)n1,-1.54% (inactive),
CC[C@H]1c2[nH]c3ccccc3c2C[C@@H]2C(=O)N(c3ccc(F)cc3)C(=O)N21,0% (inactive),
Cc1ccc(C(=O)NNC(=O)C2CSC3(C)CCC(=O)N23)cc1 (stereo unspecified),5.19% (inactive),

Structure (SMILES),inhibition,inhibition [1] [%]
Cc1cc(=O)[nH]c(SCC(=O)Nc2nnc(SCc3ccccc3)s2)n1,-1.48% (inactive),
CC(=O)Nc1c(O)nc(SCC(=O)Nc2nnc(SCc3ccccc3)s2)[nH]c1=O,3.91% (inactive),
COc1cccc(CN2CCNC(=O)C2CC(=O)NCCc2ccccn2)c1 (stereo unspecified),-3.12% (inactive),
Cc1occc1C(=O)Nc1cnn(CCCC(=O)O)c1,0.32% (inactive),
O=C(CC(=O)NN=C1CCCCCC1)NCc1cccnc1,-7.12% (inactive),
COc1cc(/C=C2/SC(=S)N(CC(=O)O)C2=O)ccc1OC(=O)c1ccco1,-8.15% (inactive),
COc1cc(/C=C2\SC(=S)N(CC(=O)O)C2=O)ccc1OC(=O)c1ccco1,-6.52% (inactive),
CCOc1ccc(/C=C2\SC(=S)N(CCC(=O)O)C2=O)cc1,10.9% (inactive),
CCOc1cc(/C=C2/SC(=S)N(Cc3ccccc3)C2=O)ccc1O,-16.7% (inactive),
CCn1c(O)c(/C=C2\C=NN=C2c2ccccc2)sc1=S,1.56% (inactive),
Cc1ccc(C2=NN(C(=O)CCC(=O)O)C(c3ccc4c(c3)OCO4)C2)cc1 (stereo unspecified),-1.55% (inactive),
COc1ccc(CNC(=O)CN(Cc2ccccc2F)C(=O)c2csnn2)cc1,-7.27% (inactive),
CCc1cccc2c1NC(=O)C21N2CCCC2C(C(=O)c2ccc3ccccc3c2)C12C(=O)Nc1ccccc12 (stereo unspecified),-10.4% (inactive),
Cc1c(Cl)cccc1NC(=O)CC1Sc2ccccc2NC1=O (stereo unspecified),-2.59% (inactive),
O=C(O)c1ccc(C(=O)C(=O)c2ccccc2)cc1,-3.83% (inactive),
CCN(CC)c1ccc(C(=O)O)cc1,-2.67% (inactive),
O=C(Oc1ccc(/C=N/NC(=O)c2ccccn2)cc1)c1cccc(F)c1,0.65% (inactive),
O=S(=O)(c1ccccc1)c1nc(-c2ccc(F)cc2)oc1NCC1CCCO1 (stereo unspecified),-1.48% (inactive),
CC(C)NC(=O)C(=O)Nc1ccc2c(c1)N(S(=O)(=O)c1cccs1)CCC2,2.2% (inactive),
CCn1c(-c2ccco2)nc2ccccc21,-5.14% (inactive),
c1coc(Cn2c(-c3ccco3)nc3ccccc32)c1,-8.81% (inactive),
O=C(CCc1nc(-c2ccc(Cl)cc2)no1)NCc1ccccc1CN1CCOCC1,1.12% (inactive),
O=C(C=Cc1cccc(Cl)c1)c1ccccc1,-41.2% (inactive),

Structure (SMILES),inhibition,inhibition [1] [%]
CN(C)c1ccc(/C=C(\C#N)C(=O)c2ccccc2)cc1,-80.6% (inactive),
CNC(=S)N(CCN(C)C)Cc1cc2cc3c(cc2[nH]c1=O)OCO3,-3.53% (inactive),
Cn1c(=O)cc(N)n(-c2ccccc2)c1=O,1.3% (inactive),
O=C1c2ccccc2COc2ccc(O)cc21,4% (inactive),
Cc1ccnc(N2CCC(C(=O)Nc3ccc4c(c3)CCC4)CC2)n1,-1.37% (inactive),-2.12
CCc1nnc(NC(=O)CSc2nc(-c3ccc(OC)cc3)ns2)s1,-9.71% (inactive),
CCN(CC)c1ccc(C(=O)c2ccccc2C(=O)O)c(O)c1,8.17% (inactive),6.25
CN(C)c1ccc(C(=O)c2ccccc2C(=O)O)c(O)c1,-0.81% (inactive),
Cc1nc(N)nc(N(C)c2ccccc2)c1Br,3.09% (inactive),
O=C(COC(=O)C1CCN(S(=O)(=O)c2cccc3cccnc23)CC1)c1ccc([N+](=O)[O-])cc1,-7.6% (inactive),
O=S(=O)(Cc1ccccc1)N1CCN(Cc2ccc(F)cc2Cl)CC1,-4.55% (inactive),
COc1ccc(N=C(c2ccccc2)c2c(C)[nH]n(-c3ccccc3)c2=O)c(OC)c1,-10.3% (inactive),
COc1ccc(C(C[N+](=O)[O-])c2c(C)[nH]n(-c3ccccc3)c2=O)cc1 (stereo unspecified),-13.7% (inactive),
COc1cc(C(c2c(C)[nH][nH]c2=O)c2c(C)[nH][nH]c2=O)cc(OC)c1OC,1.7% (inactive),
COc1ccc(C(c2c(C)n(C)n(-c3ccccc3)c2=O)c2c(C)n(C)n(-c3ccccc3)c2=O)cc1OC,-2.72% (inactive),
Nc1nccc(/C=C/c2c(Cl)cccc2Cl)n1,-5.43% (inactive),
Cn1c(=O)c2c(SCc3ccccc3)nc(C3CC3)nc2n(C)c1=O,-11.1% (inactive),
CC(C)(C)OC(=O)C[C@H]1C/C=C\C[C@@H](CC(=O)N(CCO)Cc2ccccc2)C(=O)N[C@@H](Cc2ccccc2)COC1=O,1.65% (inactive),
CCOC(=O)C1CCN(C(=O)C2CCN(S(=O)(=O)c3ccc4c(c3)CC(C)N4C(C)=O)CC2)CC1 (stereo unspecified),2.72% (inactive),
O=C(C1CCN(Cc2ccc(Cl)cc2)CC1)N1CCN(C(c2ccccc2)c2ccccc2)CC1,-2.91% (inactive),
O=C(O)c1ccc2c(c1)C(=O)N(c1ccc(Nc3ccccc3)cc1)C2=O,7.94% (inactive),
O=C(O)c1ccc2c(c1)C(=O)N(c1cccc(C(=O)/C=C/c3ccccc3)c1)C2=O,-7.15% (inactive),
O=C(c1ccccc1)c1ccccc1C(=O)c1ccccc1,1.31% (inactive),

Structure (SMILES),inhibition,inhibition [1] [%]
O=C(c1ccccc1)c1ccccc1,-1.45% (inactive),
Cc1ccc(CN2[C@@H]3c4ccccc4C[C@@H]3OCCS2(=O)=O)cc1,-4.81% (inactive),
O=C(NCCc1ccccc1)c1cnc2ccccn2c1=O,1.36% (inactive),
O=C1c2ccccc2-c2cccnc21,-0.66% (inactive),
COc1cc(CCNC2=CC(=O)c3ncccc3C2=O)ccc1O,-6.94% (inactive),
COC(=O)CC1=NN(c2ccc(OC)cc2)C(=O)/C1=C\c1ccc(Cl)cc1,-4.74% (inactive),
COc1ccc(C2=NN(c3ccccc3)C(=O)/C2=C\c2ccc(O)c(OC)c2)cc1,8.85% (inactive),
COc1ccc(/C=C2/C(=O)N(c3cccc(F)c3)N=C2C)c(OC)c1,16.7% (inactive),
CCOC(=O)CC1=NN(c2ccccc2)C(=O)/C1=C\c1ccc(N(C)C)cc1,13.3% (inactive),
O=C(CN1C(=O)c2ccccc2C1=O)OCC(=O)c1ccc(F)cc1,5.07% (inactive),
COc1cc(C(=O)NCC(c2ccco2)N2CCOCC2)cc(OC)c1OC (stereo unspecified),-3.67% (inactive),
CCOc1ccc(CCN2C(=S)N([C@@H](CC(C)C)CN3CCCC3CN3C(=S)NC[C@@H]3CC(C)C)C[C@@H]2Cc2ccccc2)cc1 (stereo partly specified),0.65% (inactive),
O=C(c1ccc(NC(=S)Nc2ccc(Cl)c(Cl)c2)cc1)N1CCCC1,-10.3% (inactive),
COc1cccc2cc(C(=O)CS(=O)(=O)c3ccc(C)cc3)c(=O)oc12,10.9% (inactive),
Cc1ccc(S(=O)(=O)CC(=O)c2cc3cccc(C)c3oc2=O)cc1,5.44% (inactive),
COCCCNC(=O)/C=C/c1c(Cl)cccc1Cl,-0.74% (inactive),
COC(=O)c1ccc(C2C(C(=O)c3ccc(C)o3)=C(O)C(=O)N2c2cc(C)on2)cc1 (stereo unspecified),-3.53% (inactive),
CCOc1ccc(C2C(C(=O)c3ccc(C)o3)=C(O)C(=O)N2c2cc(C)on2)cc1OC (stereo unspecified),4.09% (inactive),
Cc1cc(N2C(=O)C(O)=C(C(=O)c3ccco3)C2c2cccc(O)c2)no1 (stereo unspecified),-4.44% (inactive),
Cc1cc(N2C(=O)C(O)=C(C(=O)c3ccco3)C2c2cccc(Cl)c2)no1 (stereo unspecified),-4.65% (inactive),
Cc1cc(N2C(=O)C(O)=C(C(=O)c3ccc(C)o3)C2c2cccc(Cl)c2)no1 (stereo unspecified),10.9% (inactive),
COc1cccc(C2C(C(=O)c3ccc(C)o3)=C(O)C(=O)N2c2cc(C)on2)c1 (stereo unspecified),-1.77% (inactive),

# From PubChem BioAssay AID588689 (Southern Research Specialized Biocontainment Screening …, 2011)
